Source: PubChem
This is a sample that favours compounds with a hit; in the whole collection about 2.1% have one here.
Abeta rescue: compounds reversing amyloid beta toxicity in yeast; Potency, µM (highest dose often 46.1 µM), actives largely listed as activators; yeast expressing A-beta42, growth rescue, OD600, 48 h; response scale: 0% DMSO, 100% iron-clioquinol control; AID 1347071; hit rate 0.063% among 410,000; further: nearly all actives have a fitted effect of over 55% in size
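Growth rescue measured by 600 nm absorbance after 48 h yeast culture at 30 C with compound. Values normalized between DMSO and an equimolar ferric chloride plus clioquinol control.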
aSyn rescue: inhibitors of alpha-synuclein toxicity in yeast. Yeast expressing alpha-synuclein, growth rescue, BacTiter-Glo, 24 h. Potency, µM (titrated, usually from 46.1 µM), without a hit: top-dose growth rescue (activation), most hits filed as activators. hit rate 0.14% among 370,000. AID 652106; further: % of control where 0% means no effect; nearly all actives have a fitted effect of over 65% in size
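Screening used galactose-induced yeast with toxic alpha-synuclein levels, exposed to compound for 24 hr at 30 deg C. Cell growth, read with BacTiter-Glo luminescence, gave the measured signal.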
TDP-43 yeast inh: inhibitors of TDP-43 toxicity in yeast | TDP-43 expressing yeast growth rescue, BacTiter-Glo, 24 h | AID 652104 | Potency, µM (titrated, usually from 46.1 µM), without a hit: at the top dose growth rescue (activation), hits mostly activators | hit rate 1.8% among 410,000; further: % of control where 0% means no effect; nearly all actives have a fitted effect of over 50% in size
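In this qHTS, compounds that restore growth of yeast expressing TDP-43 appear as activators. Cells (OD600=0.02, galactose medium, raffinose-pregrown) are incubated with compound 24 hr at 30 deg C and growth is quantified by BacTiter-Glo.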
FUS suppressor: suppressors of FUS proteinopathy in yeast. S. cerevisiae FUS-expressing, growth rescue, OD600, 24 h. Potency, µM (series often up to 76.6 µM), hits mostly activators. hit rate 0.24% among 390,000. AID 1347120;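 further: plate controls were DMSO vehicle for no effect and reference control for full effect; nearly all actives have a fitted effect of over 55% in size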
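Quantitative HTS measuring growth restoration of FUS-toxic yeast. Galactose-induced cells (OD 0.005) were exposed 24hr at 30C to compounds at several concentrations, then absorbance at 600 nm was recorded.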
The depositor's hits bear a star; i = inactive; ? = inconclusive; . = no result given; ! = not active in a repeat; [ ] = remark or other dose. The call rests on the fitted dose curve; in most records, active means well fitted curve in the direction sought with a large enough effect; inconclusive means small, poorly fitted or top-dose-only effect, or another doubt; inactive means no such curve, though single readings can be large; an effect the other way counts as inactive or inconclusive. Potency means the concentration at half of the fitted maximal effect.

SMILES	Abeta rescue	aSyn rescue	TDP-43 yeast inh	FUS suppressor
C/C(=N\OC(=O)NC1CCCCC1)c1sc(-c2ccccc2)nc1C	i	.	20µM*	i
COc1ccccc1Nc1cc(C)nc2nc(-c3ccccc3)nn12	i	.	13µM*	i
Cc1nc(Nc2ccc(S(N)(=O)=O)cc2)sc1C(=O)Nc1ccccc1	i	-2%	-9%	i
CC(=O)Nc1cc(-c2ccccc2F)cn2c(-c3ccccc3)cnc12	i	5%	20µM*	i
Cc1nc(Sc2ccccc2)c(C#N)c(C)c1[N+](=O)[O-]	?	1%	7.1µM*	i
CCN1CCN(Cc2c(O)ccc3c(=O)c(Oc4ccccc4Cl)c(C(F)(F)F)oc23)CC1	i	-9%	-1%	i
O=C(CN1CCc2onc(-c3ccc(-n4cc(-c5ccccc5)nn4)cc3)c2C1=O)N1CCOCC1	.	.	.	i
COc1cc(C)ccc1Oc1ncnc(N)c1[N+](=O)[O-]	i	0%	0%	i
O=C(C1COc2ccccc2O1)N1CCN(c2nc3ccc([N+](=O)[O-])cc3s2)CC1 (stereo not given)	i	-6%	?	i
N/C(=N\OC(=O)CC1CCCCC1)c1ccncc1	i	-1%	14%	i
O=C(Oc1ccc(C(=S)N2CCOCC2)cc1)c1cccc(Cl)c1	i	24%	13µM*	i
CCCn1c(-c2cccc(Br)c2)nc2ccccc21	i	.	26%	i
COc1cc(/C=C2\SC(N3CCC(C)CC3)=NC2=O)ccc1O	i	-10%	11µM*	i
Cc1ccc(CCNS(=O)(=O)c2ccc(C)cc2)cc1	i	.	16µM*	i
Cc1ccc(Cl)cc1-n1c(=O)cc(N2CCN(c3ccc(F)cc3)CC2)[nH]c1=O	i	.	19%	i
CC1CCc2nn(CC(=O)Nc3ccccc3Cl)cc2C1 (stereo not given)	i	.	?	i
Cc1cccc(NS(=O)(=O)c2ccc3c(c2)[C@H]2C=CC[C@H]2[C@@H](c2ccc(F)cc2)N3)c1	i	.	1%[9.22 µM]	?
COc1ccc(C(=S)N2CCN(c3ccccc3Cl)CC2)cc1OC	i	5%	11µM*	i
CC1(C)CC2CC(C)(CN2C(=O)COC(=O)c2ccc(O)cc2O)C1 (stereo not given)	10µM*	-11%	19%	i
COc1ccc(-c2csc(Nc3ccccn3)n2)cc1OC	i	-3%	13µM*	i
CC1(C)CCc2cc(O)ccc2O1	.	-10%	.	.
Cc1ccc(Cl)cc1N1CCN(C(=O)c2ccc(C)c(-n3c(C)nc4cccnc43)c2)CC1	i	.	7%	22µM*
NC(=O)CNC(=O)C1CCCc2c1[nH]c1ccc(Cl)cc21 (stereo not given)	i	0%	-4%	i
Cc1cccc(C(=O)O/N=C(\N)c2ccc(Br)cc2)c1	i	-36%	6.3µM*	i
Fc1ccc(Br)cc1C1C=C(c2cccnc2)Nc2ncnn21 (stereo not given)	i	1%	25µM*	i
SMILES	Abeta rescue	aSyn rescue	TDP-43 yeast inh	FUS suppressor
Cc1cc(NCc2ccccn2)n2nc(C)c(-c3ccc(Cl)cc3)c2n1	i	3%	7.1µM*	i
Cc1ccccc1NC(=O)c1c(Cl)nc(C)c(Cl)c1C	i	0%	19%	i
COc1cc(S(=O)(=O)NCc2ccc3c(c2)OCO3)c(OC)cc1C	i	8%	?	i
COc1ccc(C(C)(O)c2nc(-c3ccccc3)cs2)cc1 (stereo not given)	?	?	8.9µM*	i
CC(C)c1ccc(NC(=O)C2CCCN(S(=O)(=O)c3ccc4[nH]c(=O)ccc4c3)C2)cc1 (stereo not given)	i	.	25%	i
CCC(=O)c1cc2c(cc1NC(=O)c1ccccc1F)OCCO2	i	0%	10%	i
O=C(Nc1cccs1)Nc1ccc(F)cc1F	i	-15%	14µM*!	i
Cc1cc(Cl)ccc1OCC(=O)Nc1ccccc1CO	i	1%	13%	i
CCCC1(C)C(C#N)C(=O)NC(=O)C1C#N (stereo not given)	i	5%	-5%	i
CCc1ccc(-n2c(=O)c3cccnc3n2CC(=O)NCc2ccccc2)cc1	i	.	3%	i
O=C1NC2(CCCCCC2)N=C1c1ccc(F)cc1	i	-8%	16µM*	i
Cc1ccc(NC(=O)COc2ccccc2)cc1S(=O)(=O)N1CCCCCC1	i	-4%	26%	i
CCCCCCCCN1C(=O)[C@H](CC(=O)NCCCOC)C[C@@]2(C(=O)OCC)CCCC=C12	i	9%	0%	13µM*
COc1ccccc1N1CCN(C(=O)COc2ccc(Cl)cc2Br)CC1	i	28µM*	14µM*	i
COc1ccc(C(=O)NC(=S)NNC(=O)c2c(-c3ccccc3)noc2C)cc1OC	11µM*	?	-14%[1.82 µM]	i
Cc1cccc(C)c1NC(=S)NCCSc1ccc(Cl)cc1	i	6%	22µM*	i
